Test results as given in PubChem BioAssay (Tox21).
Inconclusive results are not listed. Active and inactive are the calls of the source. Calls come from the whole dose curve; as a rule, active = well fitted curve in the direction sought with a large enough effect in the signal ratio in the repeat runs (not every such curve was filed as active); inconclusive = weak or mixed curves, or a change in a side signal; inactive = no such curve, though single readings can be large or run the other way; the % refers to the signal ratio.

Test: qHTS assay to identify small molecule agonists of the NFkB signaling pathway (AID 1159509)
Details: NFkB-bla ME-180 cells, beta-lactamase FRET ratio, 5 h; series mostly up to 61 µM; activation: at the top concentration
From the text: National Center for Advancing Translational Sciences [NCATS]
NIH Chemical Genomics Center [NCGC]
U.S. Environmental Protection Agency [EPA]
National Institutes of Environmental Health Sciences [NIEHS]
National Toxicology Program [NTP]
U.S. Food and Drug Administration [FDA]
Transcription factors and their stimulated target gene expression play pivotal roles across many cellular processes including responses to environmental stimuli. Proper regulation of associated pathways is critical to maintain cell health and function. Constitutive activation of transcription factor pathways has been implicated in tumors as it may block cellular functions such as apoptosis and lead to invasion and metastasis. One important transcription factor that stimulates gene expression in response to cytokines, UV radiation, and other stimuli is nuclear factor-kappa B (NFkB). To measure activation of the NFkB pathway, the CellSensor NFkB-bla ME-180 cell line (Life Technologies, Carlsbad, CA) that stably expresses beta-lactamase reporter gene under the regulation of a NF-kB response element was used. This assay allows measurement of the NFkB pathway activity induced by compounds in a ME-180 cell line. This system quantitates NF-kB activity using a FRET-based assay system where beta-lactamase expression disrupts FRET, allowing for fluorescent measurement of activity. This cell line has been used to screen the Tox21 10K compound library and to identify compounds that induce the NFkB pathway activity.
Tox21 Assay Protocol Summary:
NFkB-bla ME-180 cells were dispensed at 2,000 cells/6 uL of assay medium per well into black wall/clear-bottom 1536-well plates using a Multidrop Combi (ThermoFisher Scientific, Waltham, MA) dispenser. After the assay plates were incubated at 37 C and 5% CO2 for an overnight, 23 nL of compounds dissolved in DMSO, positive controls or DMSO only was transferred to the assay plate by a Pintool station (Kalypsys, San Diego, CA). The assay plates were incubated at 37 C and 5% CO2 for 5 hr. One uL of LiveBLAzer B/G FRET substrate (Life Technologies) was added using a Flying Reagent Dispenser (Aurora Discovery, San Diego, CA) and the plates were incubated at room temperature for 1.5 hr. Fluorescence intensity (405 nm excitation, 460 nm and 530 nm emissions) was measured using an Envision plate reader (PerkinElmer, Shelton, CT).
% is set by controls: 0 for no effect and ±100 for the full control effect.

SMILES	activation
CC(C)(C)S	0.0394% [at 78.8 µM] (inactive)
C=CCOC(=O)COCCC(C)C	0.11% (inactive)
Cc1ccccc1S(N)(=O)=O	0.309% (inactive)
CC1C(C)(C)C2=C(C(=O)CCC2)C1(C)C (stereo not given)	0.3% (inactive)
COc1cc(NCc2ccc3nc(N)nc(N)c3c2C)cc(OC)c1OC	0.317% (inactive)
CNCc1ccc(NC(=O)c2c[nH]c3c2C(=O)CCC3)cc1	0.455% (inactive)
CC(=O)OC(C)C[N+](C)(C)C (stereo not given)	0.895% (inactive)
C1CCCCC1	0.222% [at 78.8 µM] (inactive)
CC(CO)(CO)C(=O)O	-0.117% [at 78.8 µM] (inactive)
Nc1ccc(NC(=O)c2ccc(N)cc2)cc1	-0.197% (inactive)
CC(O)Cn1cnc2c1c(=O)n(C)c(=O)n2C (stereo not given)	-0.471% (inactive)
CCCCCCCCCCCCCOS(=O)(=O)O	2.12% (inactive)
CSSc1ccoc1C	-1.02% (inactive)
CNc1c2c(nn1C)CCCC2	-0.835% (inactive)
Nc1ccc(S(=O)(=O)NCc2ccccc2)cc1	0.0534% (inactive)
O=C1[C@@H]2[C@H]3CC[C@H](C3)[C@@H]2C(=O)N1CCCCN1CCN(c2ncccn2)CC1	-0.247% (inactive)
O=C(O)CCS	-0.269% [at 78.8 µM] (inactive)
O=[N+]([O-])c1ccc2ncccc2c1	-0.765% (inactive)
O=C1CC[C@@H](C(=O)O)N1	-0.36% (inactive)
c1ccc2sc(SSc3nc4ccccc4s3)nc2c1	-0.511% [at 28.5 µM] (inactive)

SMILES	activation
O=C(O)CCC(=O)OC[C@@H](NC(=O)C(Cl)Cl)[C@H](O)c1ccc([N+](=O)[O-])cc1	-0.0467% (inactive)
O=c1[nH][nH]c(=O)c2cc([N+](=O)[O-])ccc12	-0.492% [at 78.8 µM] (inactive)
CCN(CC)CCOC(=O)C(c1ccccc1)c1ccccc1	0.235% (inactive)
COC(=O)c1sccc1S(N)(=O)=O	-0.329% (inactive)
CCC(C)(C)C(=O)O	0.056% (inactive)
CCCOC(=O)c1c(Cl)c(Cl)c(Cl)c(Cl)c1C(=O)OCCC	0.349% (inactive)
O[C@@H](CNC[C@H](O)[C@H]1CCc2cc(F)ccc2O1)[C@@H]1CCc2cc(F)ccc2O1	2.16% (inactive)
CN1C(CSCC(F)(F)F)Nc2cc(Cl)c(S(N)(=O)=O)cc2S1(=O)=O (stereo not given)	0.162% (inactive)
Nc1cccc2c(N)cccc12	1.49% (inactive)
CC(C)(O)c1coc(S(=O)(=O)NC(=O)Nc2c3c(cc4c2CCC4)CCC3)c1	0.908% (inactive)
CC(=O)Oc1cccc(O)c1	-0.652% (inactive)
CCOC(=O)N1CCC(Nc2ccc(Cl)cc2N)CC1	-0.225% (inactive)
Oc1ccc2c(c1)Cc1ccccc1-2	1.08% (inactive)
CC(C)(C(=O)c1cccnc1)c1cccnc1	0.19% (inactive)
Cc1cc(CCCOc2c(C)cc(-c3noc(C(F)(F)F)n3)cc2C)on1	-0.187% (inactive)
O=S(=O)(O)CO	0.0924% (inactive)
C=C(C)C(=O)OCCC(F)(F)C(F)(F)C(F)(F)C(F)(F)C(F)(F)C(F)(F)F	-0.2% (inactive)
CCOc1ncc(F)c(=O)[nH]1	0.732% (inactive)
C=CC(=O)O	0.577% (inactive)
CCN(CC)c1cccc(O)c1	0.857% [at 78.8 µM] (inactive)
